GLP-1R inv ag: acts as inverse agonist at human GLP-1 receptor; P43220; HEK293 GLP-1R CRE-luciferase, luminescence, 24 h; GLP-1R form is constitutively active; Potency, µM (highest dose often 38.3 µM), for the others: at the highest dose activity change, negative = inhibition, hits mostly inhibitors; 410,000 tested, 1.6% active; note: % is set by controls: 0 for no effect and ±100 for the full control effect; nearly all actives have a fitted effect of over 55% in size
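Inverse agonism was detected as reduced cAMP-driven luciferase luminescence after 24 h compound treatment. The cells were HEK293 clones expressing constitutively active human GLP-1R with the reporter. Reporter-only and GPR119 cell lines served as counterscreen controls.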
GLP1R cytotox: cytotoxicity counter-screen for GLP-1 receptor inverse agonists; HEK293 cAMP-luciferase reporter cells, luminescence, 24 h; Potency, µM (titrated, usually from 38.3 µM), inactives show at the highest dose activity change, negative = inhibition, hits mostly inhibitors; 410,000 tested, 0.13% active; AID 624418;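 note: loss of luciferase light is scored as toxicity; % is set by controls: 0 for no effect and ±100 for the full control effect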
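A 23 nL compound transfer followed 12 hours of cell culture at 37 deg C; exposure then lasted 24 hr. Luciferase assay detection reagent was dispensed and plates read for luminescence after a 12 min room-temperature wait.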
PTHR1 agonist: activates the human parathyroid hormone receptor PTHR1; Potency, µM (doses to about 115 µM), for the others: at the highest dose activation, actives largely listed as activators; HEK293 GP2 PTHR1 cells, GloSensor cAMP luminescence, 1 h; 410,000 tested, 0.075% active; Q03431; note: nearly all actives have a fitted effect of over 55% in size
Target sequence (Q03431 whole entry, looked up): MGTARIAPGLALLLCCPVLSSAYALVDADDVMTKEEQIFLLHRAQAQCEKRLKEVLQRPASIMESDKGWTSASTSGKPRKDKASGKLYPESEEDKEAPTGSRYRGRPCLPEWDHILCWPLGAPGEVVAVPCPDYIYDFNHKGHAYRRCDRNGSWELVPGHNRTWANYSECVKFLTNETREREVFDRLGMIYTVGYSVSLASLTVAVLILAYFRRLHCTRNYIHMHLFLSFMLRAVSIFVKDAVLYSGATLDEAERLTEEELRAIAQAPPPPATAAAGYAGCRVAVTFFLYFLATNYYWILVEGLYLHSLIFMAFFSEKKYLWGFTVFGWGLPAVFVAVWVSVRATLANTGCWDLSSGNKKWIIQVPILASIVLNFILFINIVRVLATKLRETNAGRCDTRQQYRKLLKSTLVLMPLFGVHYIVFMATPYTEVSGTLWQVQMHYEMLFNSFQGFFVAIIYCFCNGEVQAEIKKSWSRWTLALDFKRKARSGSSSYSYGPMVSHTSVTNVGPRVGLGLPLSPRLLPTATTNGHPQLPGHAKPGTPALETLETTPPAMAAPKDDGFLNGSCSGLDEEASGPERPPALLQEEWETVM
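HEK-293-derived GP2 cells expressing PTHR1 and a GloSensor cAMP reporter, 3,000/well, plated overnight, given luciferin plus IBMX (each 0.5 mM as added) for 1 h at 37 °C, then compound for 1 h at 37 °C. Luminescence was read after 15 min at room temperature.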
GLP1R ag: GLP-1 receptor (human) agonism. P43220. HEK293 GLP-1R CRE-luciferase, luminescence, 4-6 h; cells express a hypersensitive GLP-1R form. Potency, µM (highest dose often 45.6 µM), for the others: top-dose activation, usual class: activators. 380,000 tested, 0.007% active; note: % of control where 0% means no effect
The depositor's hits bear a star; i = inactive; ? = inconclusive; / = not tested or not shown; [ ] = remark or other dose. Most compounds without a hit are left out; they make up all but 1.7% or so of the library. Calls come from the whole dose curve; as a rule, active = well fitted curve in the direction sought with a large enough effect; inconclusive = small, poorly fitted or top-dose-only effect, or another doubt; inactive = no such curve, though single readings can be large; an effect the other way counts as inactive or inconclusive. Potency is the fitted concentration of half-maximal effect.

SMILES | GLP-1R inv ag | GLP1R cytotox | PTHR1 agonist | GLP1R ag
O=C(NCC1=C(c2cccc3ccccc23)C[C@@H]2CC[C@H]1N2Cc1ccco1)c1cccs1 | 10µM* | ? | -12% | -8%
N#Cc1ccc(Cn2cc(C=O)c3ccccc32)cc1 | 7.1µM* | -5% | -25% | 1%
CCOc1ccc(-c2nc(CSCC(=O)NCCc3ccc(OCC)c(OCC)c3)c(C)o2)cc1 | ? | -5% | -24% | /
COc1cc(NC(=O)c2cccc3c(-c4cccnc4)coc23)cc(OC)c1OC | ? | ? | -88% | -12%
COc1ccc(CCNC(=O)c2c(N)n(CCN3CCOCC3)c3nc4ccccc4nc23)cc1OC | 10µM* | 115% | -10% | 0%
Cc1ccc(-n2nc3c(=O)n(CC(=O)NCC(C)c4ccccc4)nc(C)c3c2C)cc1 (configuration not stated) | ? | 4% | -28% | /
CCOC(=O)c1ccc(NC(=O)CSc2cc(=O)n(CC)c3ccccc23)cc1 | 9% | -3% | -9% | /
O=P1(c2ccccc2)Nc2ccccc2N1c1ccccc1 (configuration not stated) | 4.5µM* | -1% | i | 5%
O=C(CCl)Nc1cc(S(=O)(=O)N2CCCCCC2)ccc1Cl | ? | 11µM* | -19% | -5%
COC(=O)C1=C(c2ccc(OC(F)(F)F)cc2)C[C@@H]2CC[C@H]1N2C(=O)NC1Cc2ccccc2C1 | 7% | -4% | -13% | 0%
CC1CCC(C(C)C)C(OC(=O)c2ccccc2N)C1 (configuration not stated) | / | / | / | -1%
CNCCCN1c2ccccc2CCc2ccccc21 | 4µM* | -10% | i | -2%
COc1cccc(CN2CCN(C(=O)COc3ccc4ccccc4c3)CC2)c1 | 11µM* | -17% | -20%[57.5 µM] | -2%
COc1cc(C=C2C(=O)NC(=O)NC2=O)ccc1OCc1ccc([N+](=O)[O-])cc1 | 3% | 9% | -24% | 6%
CC(C)Cn1cnc2c(c(-c3ccccc3)c(-c3ccccc3)n2Cc2ccco2)c1=N | 3.2µM* | ? | i | -7%
O=C1CC(=O)N(c2cccc(C(F)(F)F)c2)C(=O)N1 | 4% | 18% | -1% | -1%
COc1ccc(-c2coc3c(C(=O)Nc4cc(OC)c(OC)c(OC)c4)cccc23)c(C)c1 | 4.5µM* | -21% | -45% | -5%
COc1cc(OC)c(OC)cc1CN1CCN(C(=O)COc2ccc3ccccc3c2)CC1 | ? | 4% | i | 1%
CC[C@H](OC(C)=O)C(C[C@H](C)NC)(c1ccccc1)c1ccccc1 | / | / | / | 9%[96 µM]
CCOP(=O)(CCP(=O)(OCC)OCC)OCC.C[CH2][Sn]([Cl])([Cl])[CH2]C | ? | 13µM* | -38% | -7%
CCc1ccccc1NC(=O)C(CC)Oc1ccccc1-c1nnc(-c2ccccc2)o1 (configuration not stated) | ? | -15% | -7% | /
COc1ccc2[nH]c(C)c(CCNCc3cccnc3)c2c1 | -1% | 7% | i | -5%
CCOC(=O)C1=C(Cn2cnc3ccccc32)NC(=O)NC1c1cc(C)ccc1C (configuration not stated) | ? | 11µM* | i | -6%
COC(=O)C1=C(c2ccc(OC(F)(F)F)cc2)C[C@@H]2CC[C@H]1N2C(=O)NCc1ccc(F)cc1 | ? | -9% | -12% | 0%
c1ccc(Nc2nc(NCC3CCCO3)c3ccccc3n2)cc1 (configuration not stated) | 8.9µM* | ? | -25% | -2%
SMILES | GLP-1R inv ag | GLP1R cytotox | PTHR1 agonist | GLP1R ag
Cc1ccsc1C(=O)C1CCCN(Cc2cccc(-n3cccn3)c2)C1 (configuration not stated) | 7.9µM* | 4% | 0% | 21%
Cc1[nH]c2ccc(OC(F)(F)F)cc2c1CCNCc1ccc(Cl)cc1 | 4µM* | ? | -22% | 5%
Cc1c(CN2CCC(CO)(CCOc3ccccc3)CC2)[nH]c2c(Cl)cccc12 | 4.5µM* | ? | i | 10%
CCCCCc1cc(O)c2c(c1)OC(C)(C)c1ccc(C)cc1-2 | / | / | / | -2%
c1ccc2c(c1)CSc1ccccc1C2C1=NCCN1 (configuration not stated) | ? | -32% | i | -2%
CC(Oc1ccccc1)C(=O)Nc1ccc(C(=O)OCc2cc(=O)n3nc(C4CC4)sc3n2)cc1 (configuration not stated) | ? | -5% | -91% | /
Cc1cc(OC(=O)N(C)C)nc(SCc2c(Cl)cccc2Cl)n1 | 10µM* | 1% | -95% | 6%
NCC(=O)c1ccccc1 | 9% | 6% | -7% | 7%
O=C(CF)NC(Nc1cccc2cccnc12)C(Cl)(Cl)Cl (configuration not stated) | 10µM* | 1% | i | 2%
CC(C)(C#CC(=O)O)OOC(c1ccccc1)(c1ccccc1)c1ccccc1 | 11µM* | -20% | -55% | -6%
CCOc1cc(CNCCc2c[nH]c3ccccc23)cc(Cl)c1OCC | 11µM* | ? | i | -5%
Cc1ccc(N2C(=O)/C(=C/N3CCN(C(=O)c4ccco4)CC3)C(=O)NC2=S)cc1C | -9% | -24% | i | -3%
COc1ccc(CNCCC(c2ccc(F)cc2)c2ccc(OC)cc2)cc1 (configuration not stated) | ? | ? | -29% | 8%
CC(Oc1ccc(Br)cc1)C(=O)N(Cc1nc(-c2ccccc2)no1)C(C)C (configuration not stated) | ? | 3% | -86% | /
O=S(=O)(O)C(F)(F)C(F)(F)C(F)(F)C(F)(F)C(F)(F)C(F)(F)C(F)(F)C(F)(F)F | / | / | / | -1%[96 µM]
CCOc1ccc(NC(=O)CN(c2ccc([N+](=O)[O-])cc2)S(=O)(=O)c2ccccc2)cc1 | 4µM* | ? | -16% | ?
Nc1cccc(Nc2nc(OC(C(F)(F)F)C(F)(F)F)nc(OC(C(F)(F)F)C(F)(F)F)n2)c1 | 4.5µM* | ? | -30%[57.5 µM] | -26%
Cc1c(Cl)cccc1NC(=O)c1oc2ccc(S(=O)(=O)N3CCC4(CC3)OCCO4)cc2c1C | ? | -14% | i | /
COc1ccc(N=C2S/C(=C\c3ccc(Cl)c([N+](=O)[O-])c3)C(=O)N2CCN(C)C)cc1 | ? | 11µM* | -93% | -4%
COc1ccc(CNCCC(c2ccc(F)cc2)c2ccc(OC(C)C)cc2)cc1OC (configuration not stated) | 4µM* | ? | i | 9%
Cc1ccc(C(=O)Nc2nc3ccccc3[nH]2)cc1 | 1.3µM* | -13% | -41% | -6%
COC(=O)C1=C(c2ccc(OCc3ccccc3)cc2)C[C@@H]2CC[C@H]1N2C(=O)NC1CCN(Cc2ccccc2)CC1 | 7.9µM* | ? | -8% | 7%
CCC(=O)c1cn(Cc2ccc(C#N)cc2)c2ccccc12 | ? | 2% | i | 9%
CC1CCC(C(C)C)C(OCC(O)CN2CCCC(C)C2)C1 (configuration not stated) | 8.9µM* | ? | 4% | -2%
